# Assay outcomes (PubChem BioAssay)
# This is a sample that favours compounds with a hit; in the whole collection about 1.3% have one here.
# gsp antag – antagonizes gsp, the McCune-Albright syndrome mutation | gsp-mutant cells, cAMP HTRF, 30 min | Potency, µM (titrated, usually from 76.9 µM), for the others: at the highest dose activity change, negative = inhibition, hits mostly inhibitors | 340,000 compounds, 0.4% hits; calls by dose curve; cell line not stated here;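 note: intracellular cAMP measured with PDE inhibitor Ro 20-1724 present during compound exposure; potency is the fitted concentration of half-maximal effect; % is set by controls: 0 for no effect and ±100 for the full control effect; nearly all actives have a fitted effect of over 65% in size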
#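 HTRF cAMP read-out (cAMP-d2 plus anti-cAMP antibody-K in lysis buffer, 30 min RT). Before lysis, cells are exposed to compounds with […] for 30 min at 37C in DPBS containing Ca/Mg, BSA and Tween 20.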
# RXFP1 agonist – activates the human relaxin receptor RXFP1. Q9HBX9. HEK293T-RXFP1 cAMP TR-FRET, 30 min; response scale: percent of porcine relaxin response, buffer zero. 370,000 compounds, 0.3% hits. Potency, µM (titrated, usually from 57.5 µM), inactives show at the highest dose activation, most hits filed as activators; active = well fitted activation curve with a large enough effect; inconclusive = small, poorly fitted or top-dose-only effect; note: potency is the fitted concentration of half-maximal effect; % is set by controls: 0 for no effect and ±100 for the full control effect; nearly all actives have a fitted effect of over 60% in size
# Target sequence (Q9HBX9 whole entry, looked up): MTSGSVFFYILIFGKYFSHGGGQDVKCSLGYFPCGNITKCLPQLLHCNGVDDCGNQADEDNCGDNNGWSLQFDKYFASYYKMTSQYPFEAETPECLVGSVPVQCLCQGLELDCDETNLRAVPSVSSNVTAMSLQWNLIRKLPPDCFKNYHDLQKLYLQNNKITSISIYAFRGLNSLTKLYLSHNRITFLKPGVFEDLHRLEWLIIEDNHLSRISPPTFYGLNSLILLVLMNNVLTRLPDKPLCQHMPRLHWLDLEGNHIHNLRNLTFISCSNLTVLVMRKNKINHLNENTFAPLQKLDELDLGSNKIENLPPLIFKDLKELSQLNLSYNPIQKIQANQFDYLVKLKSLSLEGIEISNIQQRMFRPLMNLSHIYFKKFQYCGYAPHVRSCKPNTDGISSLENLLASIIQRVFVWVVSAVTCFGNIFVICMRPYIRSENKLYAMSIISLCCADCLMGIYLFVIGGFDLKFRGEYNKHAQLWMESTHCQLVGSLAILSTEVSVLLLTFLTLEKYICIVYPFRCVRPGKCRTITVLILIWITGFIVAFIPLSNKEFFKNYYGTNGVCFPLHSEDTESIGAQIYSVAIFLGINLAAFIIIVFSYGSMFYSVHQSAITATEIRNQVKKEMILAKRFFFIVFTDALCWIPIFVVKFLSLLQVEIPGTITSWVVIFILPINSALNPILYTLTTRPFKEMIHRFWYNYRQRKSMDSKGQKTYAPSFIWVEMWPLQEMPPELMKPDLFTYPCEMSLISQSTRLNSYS
#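 cAMP rise read by TR-FRET after 30 min, 37C compound exposure (up to 58 uM) in RXFP1-transfected HEK293 cells with Ro 20174 present. EC50 from Hill-equation fits, with 29 nM porcine relaxin as 100% and buffer as basal.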
# pAkt inh – Akt phosphorylation inhibition | activity change, % for hits at 50 µM | Neuro2A IGF-stimulated pAkt S473 HTRF, 20 min; stronger effect = lower value | 360,000 compounds, 0.32% hits; in the data active = activity change below about -80%; inconclusive = mostly about -51% to -80%; note: % is set by controls: 0 for no effect and ±100 for the full control effect
#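 Single-point screen (50 µM final compound) in Neuro2A cells stimulated 20 min with 6 nM IGF at 37 deg C. After lysis, Ser473-phosphorylated Akt read by HTRF (ex 330 nm, em 615/665 nm) as the 665/615 ratio.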
# gsp agonist – activates gsp, the McCune-Albright syndrome mutation | gsp mutant cells, cAMP HTRF, 30 min | Potency, µM (highest dose often 76.9 µM), for the others: at the highest dose activation (cAMP increase), most hits filed as activators | 340,000 compounds, 0.13% hits; active = well fitted activation curve with a large enough effect; inconclusive = small, poorly fitted or top-dose-only effect, or another doubt; inactive = no such curve, though single readings can be large or run the other way; cell line not stated here;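 note: phosphodiesterase inhibitor Ro 20-1724 added with compounds to block cAMP breakdown; potency is the fitted concentration of half-maximal effect; nearly all actives have a fitted effect of over 60% in size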
#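 Cells stably selected in G418 were plated at 2000/well, grown 16-24 hr, then given compounds in DMSO with the PDE inhibitor […] (300 uM solution added) for 30 min at 37C; cAMP was read by HTRF.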
# RXFP1 antag – blocks the human relaxin receptor RXFP1. HEK293-RXFP1, relaxin-stimulated cAMP HTRF, 30 min; stronger effect = lower value. activity change, negative = inhibition, % at 57.5 µM. 350,000 compounds, 0.59% hits. AID 1259400;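 active = activity change of -60% or lower, but not beyond a set lower limit; inconclusive = change between -60% and -40%, or beyond the set limit; inactive = change above -40%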; note: % is set by controls: 0 for no effect and ±100 for the full control effect
# * = called active by the depositor; i = inactive; ? = inconclusive; . = no result shown; [ ] = remark or other dose.
SMILES,gsp antag,RXFP1 agonist,pAkt inh,gsp agonist,RXFP1 antag
Cc1cccc(Nc2nnc(SCC(O)=C(C#N)c3nc4ccccc4[nH]3)s2)c1,-12.9%,.,i,17.0%,-81.1*
Cc1ccc2[nH]cc(C(c3ccccc3)c3cccs3)c2c1 (stereo not given),.,5.5%,.,.,-72.0*
Cc1cc(C)n2c(SC/C(O)=C(\C#N)c3nc4ccccc4[nH]3)nnc2n1,0.3%,1.3%,i,-3.2%,-12.6
COc1ccc(CNC(=O)CCS(=O)(=O)c2cc(Br)cc3c2N(C(=O)C2CC2)CC3)cc1,.,1.4%,.,.,-0.3
O=C(CSc1ccc2nnc(-c3ccncc3)n2n1)Nc1ccc2c(c1)OCO2,0.3%,12.2%,i,15.8µM*,.
COc1cccc(C(=O)Nc2ccccc2N2CCCC2)c1,-6.7%,0.8%,i,4.7%,5.6
Cc1ccc(NC(=O)c2oc3ccc(S(=O)(=O)N4CCCCCC4)cc3c2C)c(C)c1,.,?,.,.,-9.3
O=[N+]([O-])c1cccc(S(=O)(=O)Nc2ccc(-c3ccc(N4CCCC4)nn3)cc2)c1,-34.3%,-1.2%,i,1.2%[15.4 µM],-71.0*
Cn1cc(S(=O)(=O)N2CCCCC2)cc1C(=O)Nc1cccc(C#N)c1,.,0.0%,.,.,.
CCOc1ccc(C2C(C#N)=C(N)SC(N)=C2C#N)c(OCC)c1,1.0%,?,-85.4%*,?,8.6
CCc1ccc(Cc2cnc(NC(=O)C3=NCCN3)s2)cc1,-4.6%,-3.0%,i,9.2%[15.4 µM],-116.5*
CCCCNc1c(-c2ccc(OC)c(SC(C)CC)c2)nc2cnccn12 (stereo not given),4.1%,.,i,.,.
Cc1cc(C)c(S(=O)(=O)N2CCCOC2CNC(=O)C(=O)NCc2ccccn2)c(C)c1 (stereo not given),11.2µM*,1.4%,i,24.4%[15.4 µM],-11.5
Cc1ccc(OCC(O)Cn2c(=N)n(CCN3CCCCC3)c3ccccc32)cc1 (stereo not given),9.4%,1.6%,-113.4%*,4.7%,-9.2
COC(=O)C1=NN(c2ccccc2)C2(S1)SC(C(C)=O)=C(C)N2c1ccccc1 (stereo not given),?,1.2%,-137.9%*,-8.3%,-6.5
COc1cccc(CN2CCN(Cc3cccn3-c3cccnc3)CC2CCO)c1 (stereo not given),50.1µM*,1.1%,i,-12.7%,-7.0
Cc1cc2nc(-c3ccc(OCc4ccc(F)cc4)cc3)cc(C(F)(F)F)n2n1,.,-1.4%,.,.,.
CN1CCc2c(sc(NC(=O)CS(=O)(=O)c3ccccc3)c2C(N)=O)C1,?,0.0%,i,0.2%[15.4 µM],-62.7*
N#CCCn1nc(-c2ccc(Br)cc2)cc1Nc1ccccc1NC(=O)C(F)(F)F,31.6µM*,1.6%,i,18.7%[15.4 µM],-12.3
Cc1cc(Cl)ccc1OCC(=O)Nc1c(C(=O)c2ccccc2)oc2ccccc12,.,7.1%,.,.,20.7
Cc1ccc(CCNC(=O)c2ccc(CNS(=O)(=O)c3ccc(F)cc3)cc2)cc1,.,-0.8%,.,.,-70.8*
Cc1ccc(CN2C(=O)c3ccccc3CC2(C)C(=O)NC2CCCCC2)cc1 (stereo not given),.,-1.5%,.,.,3.8
Cc1[nH]c2ccc(C(=O)N3CCN(c4ccccc4F)CC3)cc2c1C,.,1.3%,.,.,-23.4
Cc1cccc(NC(=O)c2c(NC(=O)c3ccccc3)sc3c2CCCC3)c1,.,-1.9%,.,.,3.0
CCNC(=O)c1cnc2sc(N3CCCCCC3)nn2c1=O,.,5.2%,.,.,-1.2
SMILES,gsp antag,RXFP1 agonist,pAkt inh,gsp agonist,RXFP1 antag
CCOc1ccc(N2C(=O)c3[nH]nc(-c4ccc(OC)cc4)c3C2c2cccs2)cc1 (stereo not given),.,1.5%,.,.,-28.4
Cc1cc(C)nc(N2CCC(C(=O)N3CCN(c4cc(Cl)ccc4C)CC3)CC2)n1,28.2µM*,4.1%,.,?,-19.9
CCN1CCN(c2nc(C)c3c(n2)CC(C)CC3=O)CC1 (stereo not given),15.1%,-0.7%,i,6.3%[15.4 µM],6.0
O=C(Cn1c(=O)n(Cc2ccc3c(c2)OCO3)c(=O)c2oc3ccccc3c21)Nc1ccccc1F,.,2.2%,.,.,2.4
Cc1nnc(Sc2cc(NCCO)c([N+](=O)[O-])c3nonc23)s1,?,19.8%,i,?,-82.1*
O=C(Nc1nc(-c2nc3ccccc3s2)cs1)C1COc2ccccc2O1 (stereo not given),-21.7%,21.0%,i,11.2µM*,.
Cc1cc(C)c(S(=O)(=O)NCC(c2ccc(N(C)C)cc2)N2CCOCC2)c(C)c1 (stereo not given),.,5.8%,.,.,-27.2
Cc1cccc(S(=O)(=O)C(C#N)c2nc3ccccc3nc2N2CC(C)OC(C)C2)c1 (stereo not given),-37.0%,4.3%,i,-33.4%,-5.3
Cc1ccc(-n2nc(-c3ccc(F)cc3)c3cnc4cc5c(cc4c32)OCO5)cc1C,.,4.1%,.,.,.
O=C(N/N=C/c1ccccc1)C(=O)N/N=C/c1ccccc1,2.9%,1.1%,i,?,-5.7
O=C(Nc1ccccc1)c1ccc(NC(=O)C2CC2)cc1,9.3%,6.0%,i,-42.2%,0.3
CC1CCc2c(sc(NC(=O)CSc3nnc(-c4ccccc4)o3)c2C#N)C1 (stereo not given),-1.1%,1.1%,i,13.4%,-5.9
CC(C)c1ccc(NC(=O)C(Cc2ccccc2)n2cccc2)cc1 (stereo not given),.,3.8%,.,.,-70.9*
CCOC(=O)C1CCCN(c2ncnc3c2cnn3-c2ccc(C)c(Cl)c2)C1 (stereo not given),.,0.4%,.,.,-1.2
Cc1cc(C)nc(SCc2cc(=O)c(OC(=O)c3ccc(S(=O)(=O)N(C)C)cc3)co2)n1,-20.3%,0.8%,i,-5.6%,.
CC[C@@]1(O)C(=O)OCc2c1cc1n(c2=O)Cc2c-1nc1ccccc1c2/C=N/OC(C)(C)C,.,.,.,.,-18.2
O=C(CCN1C(=O)c2ccccc2C1=O)NC1=NCCS1,8.2%,2.3%,-112.5%*,-31.7%,-0.2
CC(C)(C)c1ccc(OCc2ccc(C(=O)Nc3cccnc3)o2)cc1,?,-2.7%,i,?,-63.7*
O=C(CCCl)NCCc1ccccc1,.,.,.,.,-8.9
Cn1c(=O)n(C)c2cc(NS(=O)(=O)c3ccc(Br)cc3)c(NCc3ccccc3)cc21,.,3.6%,.,.,2.0
CCC(c1nnnn1CCOC)N(Cc1cc2cc(C)c(C)cc2[nH]c1=O)CC1CCCO1 (stereo not given),-10.1%,-0.6%,-116.6%*,?,-10.5
Cc1ccc(C)c(NS(=O)(=O)c2ccc3c4c(cccc24)C(=O)N3)c1,.,0.4%,.,.,-78.7*
CCOC(=O)c1cccc(NC(=O)c2cc3sccc3n2Cc2ccc(Cl)cc2)c1,.,17.2%,.,.,.
CC(Oc1ccc(Cl)cc1Cl)C(=O)Nc1ccncc1 (stereo not given),-17.6%,0.0%,i,-9.7%,3.5
Cc1ccc(C)c(NC(=O)CSc2nnc(CSc3nc(C)cc(C)n3)n2Cc2ccco2)c1,-7.3%,1.8%,-90.7%*,-32.9%,-6.4
CN(C)c1ccc(C(C(=O)NC2CCCC2)N(Cc2cccnc2)C(=O)c2snc(C(N)=O)c2N)cc1 (stereo not given),-29.9%,2.4%,i,-4.0%[15.4 µM],0.8
